Assay outcomes as filed in PubChem.
D1 agonist = activates the human D1 dopamine receptor | P21728 | HEK293 T-REx D1 cells, calcium flux, agonist mode | actives 1% (n = 360,000) | activation, % at 2 µM; in the data active = activation above about 30%; also: 0% is about no effect
Target sequence (P21728 whole entry, looked up): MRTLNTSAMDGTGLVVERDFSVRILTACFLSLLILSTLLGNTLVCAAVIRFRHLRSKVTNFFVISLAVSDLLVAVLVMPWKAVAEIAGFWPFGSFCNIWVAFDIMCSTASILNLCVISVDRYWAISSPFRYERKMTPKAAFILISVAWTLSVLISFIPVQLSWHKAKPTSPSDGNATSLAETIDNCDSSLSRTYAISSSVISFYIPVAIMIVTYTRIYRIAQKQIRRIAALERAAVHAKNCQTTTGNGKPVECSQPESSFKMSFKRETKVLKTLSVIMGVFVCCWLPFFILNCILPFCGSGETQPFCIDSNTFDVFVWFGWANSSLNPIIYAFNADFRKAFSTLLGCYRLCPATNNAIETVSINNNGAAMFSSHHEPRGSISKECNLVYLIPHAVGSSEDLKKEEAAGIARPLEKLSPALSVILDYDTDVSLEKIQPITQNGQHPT
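Tetracycline-induced HEK293 TREx D1 cells, force-coupled to calcium signalling, were dye-loaded with a no-wash calcium kit. Compound was pin-added after a 10 s baseline. Fluorescence was read kinetically at 1 cycle/s for 180 s, with calcium rises flagged as agonism.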
D3 ag = agonists of human D3 dopamine receptor. P35462. D3R DiscoveRx beta-arrestin cells, luminescence, 90 min. max activation, %. actives 0.58% (n = 410,000). AID 652048; in the data active = max activation above about 30%; also: 0% is about no effect
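Agonist-mode cell screen: cells plated at 1500/well and incubated overnight at 37 °C, then exposed to library compounds for 90 min at 37 °C. Detection reagent was added for 30–60 min at room temperature, and luminescence was read.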
D1 antagonist = antagonists of human D1 dopamine receptor; actives 3.2% (n = 360,000); activity change, negative = inhibition, % at 10 µM; P21728; HEK293 TREx D1 cells, calcium flux, dopamine EC80; hits give low values; in the data active = activity change below about -30%; also: % is scaled to controls: 0 for no effect and ±100 for the full control effect
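Tetracycline-induced HEK293 T-REx cells with force-coupled D1 receptor were loaded with a no-wash calcium dye. Compound was added after a 10 s baseline and read kinetically for 180 s; EC80 dopamine was then added and calcium flux followed another 180 s.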
D1 PAM = potentiators of human D1 dopamine receptor. P21728. HEK293 TREx D1 cells, calcium flux, dopamine EC20 potentiation. actives 0.036% (n = 360,000). potentiation, % at 10 µM. AID 504651; in the data active = potentiation above about 30%; also: 0% is about no effect
D3 antag = D3 dopamine receptor (human) antagonism; D3R cells, DiscoveRx beta-arrestin luminescence, antagonist mode; hits give low values; max response, negative = inhibition, %; AID 652054; actives 2.5% (n = 360,000); P35462; in the data active = max response below about -50%; inconclusive = no clear call, values can overlap the other calls; also: % is scaled to controls: 0 for no effect and ±100 for the full control effect
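Cells expressing the human receptor were seeded at 1500 cells/well, incubated overnight at 37 degrees C in 5% CO2, then exposed to library compounds with dopamine controls for 90 minutes at 37 degrees C before luminescent detection.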
* marks the source's active call; other numbers are inactive results; ! = a repeat was not active. Compounds with a hit are over-represented: about 6% of the library has one in this group of screens.

`O=C1c2ccccc2C(=O)c2c1oc(C(F)(F)F)c2C(=O)c1ccccc1` gave D1 agonist 0, D3 ag -20, D1 antagonist -7, D1 PAM 3 and D3 antag -70*.
CCOC(=O)c1c(NC(C)=O)sc2c1CCC(C=NCCCN(CC)CC)=C2Sc1ccccc1 was read as D3 ag 2 and D3 antag -66*.
O=C(CN1CCN(C(=O)c2cccc(S(=O)(=O)N3CCCC3)c2)CC1)Nc1cccc(F)c1 was read as D1 agonist 3, D3 ag 3, D1 antagonist -33*, D1 PAM -4 and D3 antag 16.
CCOc1ccccc1CNc1nc2nc(C)cc(C)n2n1 was read as D1 agonist -1, D3 ag 6, D1 antagonist 2 and D1 PAM 3.
For COc1ccc(Nc2nc3ccccc3n3nnnc23)cc1 the results were D1 agonist 2, D3 ag 0, D1 antagonist 3, D1 PAM -4 and D3 antag -90*.
Screening CCOC(=O)CCN(C(=S)Nc1ccccc1)C1CCCCC1 returned D3 ag -10 and D3 antag -4.
For O=C(c1cc(-c2ccc(F)cc2)nc2ccccc12)N1CCN(C2CCS(=O)(=O)C2)CC1 (stereo unspecified) the results were D1 agonist 0, D3 ag -1, D1 antagonist -32*, D1 PAM 1 and D3 antag -1.
C=Cc1ccc(CN2C(=O)N(c3cccc(Cl)c3)S(=O)(=O)c3ccccc32)cc1 was read as D1 agonist 3, D3 ag 10, D1 antagonist -92* and D1 PAM -4.
`CC(=O)Nc1ccc(NC(=O)C(Cc2ccccc2)NS(=O)(=O)c2ccc3c(c2)oc(=O)n3C)cc1` (stereo unspecified) gave D1 agonist 1, D3 ag -1, D1 antagonist 1 and D1 PAM -1.
Screening CCC(C)C(NC(=O)c1ccccc1)C(=O)Nc1ccc(S(=O)(=O)Nc2cc(C)nc(C)n2)cc1 (stereo unspecified) returned D1 agonist 0, D3 ag 0, D1 antagonist -59*, D1 PAM -1 and D3 antag -27.
`COc1cc(-c2nc(-c3ccc(NC(=O)c4ccc(Br)o4)cc3)no2)cc(OC)c1OC` gave D1 agonist 3, D3 ag 105*, D1 antagonist 1, D1 PAM -1 and D3 antag 39.
For CCOc1ccc(NC(=O)CN(C)C(=O)c2ccccc2Cc2ccccc2)cc1OCC the results were D1 agonist 6, D3 ag 3, D1 antagonist -45* and D3 antag 27.
`O=C(N/N=C/c1cc([N+](=O)[O-])cc(Br)c1O)C12CC3CCC(CC(C3)C1)C2` gave D1 agonist 122*, D3 ag -13, D1 antagonist -32*, D1 PAM 14 and D3 antag -1.
For COc1ccc(-c2cc3c(=O)n(CC(=O)NCCCN4CCN(Cc5ccccc5)CC4)ncn3n2)cc1 the results were D1 agonist 4, D3 ag -15, D1 antagonist 1, D1 PAM 0 and D3 antag -67*.
`CCOC(=O)c1sc2nc(C)nc(SC(C)C(=O)N(C)c3ccccc3)c2c1C` (stereo unspecified) gave D1 agonist 14, D3 ag 6, D1 antagonist -3, D1 PAM 2 and D3 antag 76.
Screening O=C(CCNC(=O)c1ccc(Cl)cc1)Nc1ccc(F)cc1F returned D1 agonist 2, D3 ag 0, D1 antagonist -47*, D1 PAM 2 and D3 antag 8.
`CC(Oc1cc2oc(=O)c3c(c2cc1Cl)CCCC3)C(=O)NCCN1CCOCC1` (stereo unspecified) gave D1 agonist 1, D3 ag -12, D1 antagonist 11, D1 PAM -6 and D3 antag 6.
For COc1ccc(/C=C/C(=O)OCC(=O)c2ccccc2F)cc1 the results were D3 ag -3 and D3 antag 6.
Screening COc1ccccc1N1CCN(C(=O)C2CCN(C(=O)c3ccc(C(C)(C)C)cc3)CC2)CC1 returned D1 agonist 6, D3 ag 4, D1 antagonist -1, D1 PAM 1 and D3 antag 7.
C(=C\c1ccccc1)/CN1CCN(C(c2cc3ccccc3o2)c2nnnn2C2CCCC2)CC1 (stereo unspecified) was read as D3 ag -9 and D3 antag -98*.
`CN1CCN(C2=Nc3cc(F)ccc3Cc3ccccc32)CC1` gave D1 agonist 9, D3 ag -21, D1 antagonist -84* and D1 PAM -3.
Screening COc1ccc2c(c1)CCc1c(C(=O)Nc3c(C)nn(Cc4ccccc4)c3C)noc1-2 returned D1 agonist 18, D3 ag 14, D1 antagonist -32*!, D1 PAM -2 and D3 antag 32.
`COc1cccc(C(=O)NCCc2csc(-c3cccc(F)c3)n2)c1OC` gave D1 agonist -1, D3 ag 4, D1 antagonist -8 and D1 PAM -4.
`CCC(C)(C)NC(=O)CN(C(=O)CNS(=O)(=O)c1ccc(F)cc1)c1ccc2c(c1)OCCO2` gave D1 agonist 0, D3 ag -9, D1 antagonist 3, D1 PAM -2 and D3 antag 2.
O=C(Cc1ccc(Cl)cc1)NC(=S)Nc1ccccc1N1CCOCC1 was read as D1 agonist 34*, D3 ag -2, D1 antagonist -34*, D1 PAM 12 and D3 antag 0.
Cc1cc(C)nc(N/N=C/C(Cl)=C/c2ccccc2)n1 was read as D1 agonist 1, D3 ag 4, D1 antagonist -9, D1 PAM -4 and D3 antag 9.
For O=c1n(-c2ccccc2)c(=O)n2n1CCCC2 the results were D1 agonist 0, D3 ag 42*, D1 antagonist 12, D1 PAM 0 and D3 antag inconclusive.
Screening Cc1cc(C2CCCCC2)n(O)c(=O)c1 returned D1 agonist 3, D3 ag 46*!, D1 antagonist 5, D1 PAM -2 and D3 antag 45.
For COC(=O)c1ccc(NC(=O)CC2C(=O)N(c3cccc(OC)c3)C(=O)N2Cc2cccs2)cc1 (stereo unspecified) the results were D1 agonist 3, D3 ag 7, D1 antagonist -13 and D1 PAM -2.
COc1ccc(Cc2c(-c3cccc(Cl)c3)nc3ccc(C)cn23)c(C)c1 was read as D3 ag -14 and D3 antag -17.
For Cc1ccc(-c2nnc(SCCOc3ccccc3)o2)cc1 the results were D1 agonist 81*, D3 ag 2, D1 antagonist 2 and D1 PAM 3.
`Cc1ccc(C(=O)NC(=S)NNC(=O)c2cccc([N+](=O)[O-])c2)cc1` gave D1 agonist 50*, D3 ag 2, D1 antagonist -3, D1 PAM 0 and D3 antag 55.
